High-throughput results from PubChem BioAssay.
NSD2 inh – blocks human histone methyltransferase NSD2 | O96028 | AID 743445 | NSD2 peptide methylation, AlphaScreen, 120 min | 310,000 tested, 0.54% active | inhibition, % at 12.5 µM; in the data active = inhibition above about 50%
Target sequence (O96028 whole entry, looked up): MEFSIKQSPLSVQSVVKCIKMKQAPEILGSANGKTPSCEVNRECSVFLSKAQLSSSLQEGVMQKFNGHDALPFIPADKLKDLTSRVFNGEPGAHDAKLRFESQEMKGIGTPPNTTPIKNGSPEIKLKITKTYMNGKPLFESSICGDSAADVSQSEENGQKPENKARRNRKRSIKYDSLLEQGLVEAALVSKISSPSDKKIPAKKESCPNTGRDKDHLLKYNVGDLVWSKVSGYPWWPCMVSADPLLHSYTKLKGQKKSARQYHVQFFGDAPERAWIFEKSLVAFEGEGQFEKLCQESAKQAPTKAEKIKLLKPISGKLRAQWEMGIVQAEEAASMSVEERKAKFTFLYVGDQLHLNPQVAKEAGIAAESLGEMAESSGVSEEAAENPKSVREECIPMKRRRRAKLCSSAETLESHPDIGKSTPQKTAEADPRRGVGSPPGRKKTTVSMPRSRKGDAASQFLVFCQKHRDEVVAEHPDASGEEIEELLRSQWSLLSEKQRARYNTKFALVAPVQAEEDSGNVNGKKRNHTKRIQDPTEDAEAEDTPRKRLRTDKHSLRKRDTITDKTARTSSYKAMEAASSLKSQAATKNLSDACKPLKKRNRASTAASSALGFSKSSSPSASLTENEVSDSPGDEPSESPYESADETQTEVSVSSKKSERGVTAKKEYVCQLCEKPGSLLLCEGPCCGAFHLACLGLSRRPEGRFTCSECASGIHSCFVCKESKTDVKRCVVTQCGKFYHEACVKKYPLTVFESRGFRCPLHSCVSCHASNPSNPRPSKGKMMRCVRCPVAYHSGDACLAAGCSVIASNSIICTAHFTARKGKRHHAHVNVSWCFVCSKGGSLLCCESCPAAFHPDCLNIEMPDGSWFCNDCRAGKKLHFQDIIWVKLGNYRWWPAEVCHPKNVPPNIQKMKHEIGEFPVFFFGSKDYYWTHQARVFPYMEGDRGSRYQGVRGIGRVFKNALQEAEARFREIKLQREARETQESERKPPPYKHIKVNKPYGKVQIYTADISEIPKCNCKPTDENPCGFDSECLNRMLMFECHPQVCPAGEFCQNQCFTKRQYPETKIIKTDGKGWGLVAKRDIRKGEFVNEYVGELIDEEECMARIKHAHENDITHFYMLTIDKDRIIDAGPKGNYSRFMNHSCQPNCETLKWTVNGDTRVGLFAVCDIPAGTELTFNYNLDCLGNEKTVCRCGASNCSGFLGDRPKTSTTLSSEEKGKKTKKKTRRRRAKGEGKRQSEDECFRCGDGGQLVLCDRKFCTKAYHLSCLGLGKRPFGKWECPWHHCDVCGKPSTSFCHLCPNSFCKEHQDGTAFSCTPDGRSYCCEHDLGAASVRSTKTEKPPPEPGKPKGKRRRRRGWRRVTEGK
PglD inh – blocks C. jejuni PglD acetyltransferase activity; inhibition, % at 12.5 µM; 360,000 tested, 0.098% active; purified PglD enzyme, DTNB colorimetric CoA detection; AID 602405; in the data active = inhibition above about 16%, passing the limit was not always enough
miR-122 sensor – blocks miR-122 activity in Huh7 sensor cells. Huh7 miR-122 Renilla luciferase sensor, 48 h; neutral wells = 0, positive control = 100. activation (reporter increase), % at 12.5 µM. 340,000 tested, 0.3% active. AID 602342;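 active = mean replicate activation score at least 90 and every replicate individually at or above 90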;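 note: higher luciferase means less miR-122 activity so hits act as miR-122 inhibitors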
C2C12 statin – suppressors of simvastatin-induced myotoxicity in C2C12 myotubes | ATP luminescence, 48 h; scaled: DMSO 0, geranylgeraniol control 100 | rescue of ATP level, % at 7.49 µM | 330,000 tested, 0.78% active;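 active = mean ATP rescue above about 67%, or every replicate alone reaching that limit, limit read from the data, passing the limit was not always enough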;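 note: myotubes were challenged with 10 µM simvastatin during compound exposure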
The depositor's hits bear a star; nt = no result given; ! = repeats disagree; [ ] = dose if it differs, or a comment. This is a sample that favours compounds with a hit; in the whole collection about 1.2% have one here.

SMILES | NSD2 inh | PglD inh | miR-122 sensor | C2C12 statin
Cn1c(-c2cc3c(C(F)(F)F)nn(C)c3s2)n[nH]c1=S | 1 | -6 | 5 | -4
CCOc1ccc(-c2cccc(NS(=O)(=O)c3cc([N+](=O)[O-])ccc3C)c2)nn1 | 3 | 0 | 130* | 8
COc1cccc(CN(C(=O)Cc2c[nH]c3ccccc23)C(C(=O)NC2CCCCC2)c2cccs2)c1 (configuration not stated) | 3 | 1 | 240* | -1
Cc1cc(S(=O)(=O)Nc2cccnc2)c(C)s1 | 0 | -9 | 10 | -23
Oc1ccccc1/C=N/NC(=S)NCCc1ccccc1 | -2 | 1 | -3 | -2
c1ccc(-c2cc(N3CCCCCC3)n[nH]2)cc1 | 1 | 2 | 1 | 93*
CCOc1c(S(=O)(=O)N2CCCC2)ccc(Cl)c1Cl | nt | -3 | -2 | 122*
COc1ccc(C2CC(=O)C(C=NCCN3CCOCC3)=C(O)C2)cc1 (configuration not stated) | -1 | 0 | 4 | 126*
CC1=C(C)C(=O)N(c2ccccn2)C1=O | -1 | 0 | -5 | nt
Oc1ccc2ccccc2c1C=NC12CN3CCN(CN(C3)C1)C2 | 113* | 0 | 0 | 12
CC(C)c1cn(CC[C@H]2CC[C@H](NS(=O)(=O)c3ccccc3)[C@@H](CO)O2)nn1 | nt | -3 | nt | 2
Cc1ccc(S(=O)(=O)Nc2ccc3c(c2)C(=O)N([C@H](C)CO)C[C@@H](C)[C@H](CN(C)C)OCCCC[C@@H](C)O3)cc1 | nt | 0 | 2[16.7 µM] | -7
COCC(=O)Nc1ccc2c(c1)[C@@H]1C[C@H](CC(=O)NCc3ccncc3)O[C@@H](CO)[C@@H]1O2 | nt | 0 | -3[16.7 µM] | -5
C[C@H](CO)N1C[C@H](C)[C@H](CN(C)C(=O)Nc2ccc3c(c2)OCO3)OCCCC[C@H](C)Oc2ccc(NS(=O)(=O)c3ccc(F)cc3)cc2C1=O | nt | 3 | -3[16.7 µM] | 81*
O=C(CCN1CCCCC1)NCC[C@@H]1CC[C@H](NC(=O)c2ccc(F)cc2)[C@@H](CO)O1 | nt | 3 | nt | 3
CCCN(CCC)CCCNC(=S)Nc1ccc2nc(N3CCN(C)CC3)cc(C)c2c1 | 35 | -7 | -1 | -12
COc1ccc(CN(C)C[C@H]2Oc3ccc(NS(=O)(=O)c4cn(C)cn4)cc3C(=O)N([C@@H](C)CO)C[C@@H]2C)cc1 | nt | -1 | 0[16.7 µM] | -8
COc1cccc(C(=O)Nc2cc([N+](=O)[O-])ccc2N2CCN(C)CC2)c1 | 4 | -6 | 292* | -32
CCOC(=O)c1c(NC(=O)Cc2cccs2)sc(C(=O)NC2CCCCC2)c1C | 12 | 3 | -2 | 78*
Cc1noc(C)c1S(=O)(=O)Nc1ccc2c(c1)C(=O)N([C@H](C)CO)C[C@@H](C)[C@@H](CN(C)C(=O)c1ccncc1)OCCCC[C@@H](C)O2 | nt | -1 | 5[16.7 µM] | nt
O=C(CN(c1ccc(F)cc1)S(=O)(=O)c1ccccc1)NCc1ccco1 | 2 | 3 | -6 | 103*
Nc1nc2ccc(S(=O)(=O)N3CCCCC3)cc2s1 | nt | 3 | 11 | 41
CCCc1cc(=O)oc2cc(OCc3nn[nH]n3)ccc12 | -1 | 1 | 164* | -2
CCC(=O)NCCc1nc2ccccc2n1Cc1ccccc1 | 0 | nt | -4 | 124*
C[C@@H]1CN([C@H](C)CO)C(=O)c2cc(NC(=O)Cc3ccccc3)ccc2O[C@@H](C)CCCCO[C@H]1CN(C)S(=O)(=O)c1ccc(F)cc1 | nt | -2 | 27[16.7 µM] | 53
SMILES | NSD2 inh | PglD inh | miR-122 sensor | C2C12 statin
CC(C)(C)n1nnnc1C(c1cccnc1)N1CCN(c2ccccc2F)CC1 (configuration not stated) | -1 | nt | 1 | 120*
C[C@@H]1CN([C@@H](C)CO)C(=O)c2cccc(NS(=O)(=O)c3ccc(F)cc3)c2O[C@@H]1CN(C)Cc1ccc(C(=O)Nc2ccccc2N)cc1 | nt | 12 | 94*[16.7 µM] | -45
CCOC(=O)C1=C(C)NC(=O)C(C(N)=O)C1c1ccccc1 (configuration not stated) | -1 | -4 | -7 | 111*
Cc1cc(C(=O)COC(=O)c2n[nH]c(=O)c3ccccc23)c(C)n1C | 0 | -3 | -2 | 7
CCOC(=O)C1Nc2ccc(C(=O)O)cc2C2C=CCC12 (configuration not stated) | 100* | -5 | 1 | 2
Cc1ccc(NC(=O)CC2C(=O)NCCN2C(=O)c2ccc(F)cc2)cc1 (configuration not stated) | 0 | 2 | -5 | nt
Cc1cccc(Nc2nc(N)nc(CN3CCN(c4ccccc4F)CC3)n2)c1 | 5 | 3 | -5 | 81*
COCC(=O)Nc1ccc2c(c1)C(=O)N(C)C[C@@H](OC)[C@H](C)CN(Cc1ccncc1)[C@@H](C)CO2 | nt | -1 | 9[16.7 µM] | -1
Cc1noc(C)c1NC(=O)Nc1cccc2c1O[C@H](CN(C)S(=O)(=O)c1ccc(F)cc1)[C@@H](C)CN([C@H](C)CO)C2=O | nt | -1 | -20[16.7 µM] | 81*!
O=[N+]([O-])c1cccc(-c2c(-c3ccccc3)ncc3ccc(F)cc23)c1 | nt | 4 | -1 | 121*
CN1C(=O)c2cc(NC(=O)NC3CCCC3)ccc2OC[C@H]2O[C@H](CC(=O)NCC3CC3)CC[C@@H]21 | nt | 0 | -12[16.7 µM] | -3
COc1ccc(CN(C)C[C@@H]2Oc3ccc(NC(=O)CCC(F)(F)F)cc3CC(=O)N([C@H](C)CO)C[C@@H]2C)cc1 | nt | 1 | -2[16.7 µM] | 9
CCC(C)[C@H](NC(=O)Nc1ccc(S(N)(=O)=O)cc1)C(=O)OC (some centres not stated) | -1 | nt | nt | nt
CC(C)Cc1nc2sc3c(=O)[nH]cnc3c2c2c1CCC2 | 0 | 2 | 126* | 3
CCC(CC)C(=O)Nc1cccc(/C(C)=N/NC(=O)c2ccccc2Cl)c1 | 1 | 7 | 1 | 112*
Cc1ccc(S(=O)(=O)/N=C2/NC(=O)/C(=C\c3ccco3)S2)cc1 | 17 | -10 | 5 | -9
S=C(NCc1ccncc1)Nc1ccc(Cl)c(Cl)c1 | -5 | -2 | 14 | nt
C[C@@H]1CN([C@@H](C)CO)C(=O)c2cc(C#CC(C)(C)O)cnc2O[C@H]1CN(C)Cc1cncnc1 | nt | 3 | 3[16.7 µM] | -15
Cc1ccc2c(c1)CC1(CN2C)C(=O)OC2(CCCCC2)OC1=O | 0 | 0 | -8 | -14
C=CCn1c(-c2ccc(Cl)cc2Cl)csc1=Nc1ccc(NC(C)=O)cc1 | 7 | nt | nt | nt
C[C@H](O)C#Cc1ccc2c(c1)O[C@H](CN(C)C(=O)CC1CC1)[C@H](C)CN([C@H](C)CO)S2(=O)=O | nt | -1 | -7[16.7 µM] | -17
CCN(CC)c1ccc(NC(=O)c2cnccn2)cc1S(=O)(=O)Nc1ccc(OC)cc1 | -3 | -3 | 123* | nt
COC(=O)C1=C(CSCc2ccco2)NC(=O)NC1c1cc(C)ccc1C (configuration not stated) | 3 | -1 | 2 | 134*
CCCNC(=O)N1C[C@H]2[C@@H](c3ccccc31)[C@@H](CO)N2Cc1cc(F)ccc1F | nt | 0 | -4[16.7 µM] | 19
